The record followed here is PubChem BioAssay.

A short description of test [1]: resazurin metabolic signal in HepG2 cells – cell-based, resazurin fluorescence, 24 h, PK04 Diversity Set, profiling panel (AID 1172). Note: test concentration not given here. The settings on record: HepG2 viability, higher = more signal. (Resazurin is reduced to fluorescent resorufin, in cell work by metabolically active cells.)
The nature of test [2]: budding yeast growth changes without added modifier – OD600, strain BY4716, 24 h, basal condition, primary screen (AID 1173). To be noted: S. cerevisiae BY4716 growth, OD600, 24 h; higher = more signal, called active from +8 up or from −8 down.
Test [3] can be described thus: viability profiling in MM1S myeloma cells – cell-based, resazurin fluorescence, basal, 24 h, PK04 Diversity Set, profiling panel (AID 1174).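 Note: MM1S multiple myeloma cell line; test concentration not given here.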 The settings on record: higher = more signal, called active from +8 up or from −8 down.
Test [4] addresses Dihydroorotate dehydrogenase (quinone), mitochondrial (Plasmodium falciparum (isolate 3D7)) (UniProt Q08210). The experiment in a line: inhibition of P. falciparum DHODH – biochemical, C-terminal His tag, absorbance 600 nm, primary screen (AID 1175).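 Note: recombinant parasite enzyme with a five histidine tag at its C terminus; test concentration not given here.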 To be noted: PfDHODH enzyme, DCIP absorbance 600 nm; higher = more signal, called active from +8 up or from −8 down.
Test [5] can be described thus: inhibition of PAO1 biofilm formation – strain PAO1, LB-PBS medium, absorbance 600 nm, primary screen (AID 1176). Note: test concentration not given here. To be noted: P. aeruginosa PAO1 growth/biofilm, A600, 12 h; higher = more signal.
The nature of test [6]: growth modulation of vineyard yeast isolate – strain RM11-1a, OD600, basal, 24 h, primary screen (AID 1177).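 Note: cultures grown under basal conditions with no added stressor; test concentration not given here.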 To be noted: S. cerevisiae RM11-1a growth, OD600, 24 h; higher = more signal, called active from +8 up or from −8 down.
The nature of test [7]: growth of efflux-deficient E. coli DRC39 – strain DRC39, OD650, 24 h, E. coli filamentation inducers, primary screen (AID 1178).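 Note: growth measured as culture turbidity by optical density at 650 nm; test concentration not given here.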 The settings on record: E. coli DRC39 acrAB, higher = more signal, called active from +8 up or from −8 down.
Test [8] can be described thus: growth of efflux-deficient E. coli DRC39 – strain DRC39, OD650, 48 h, E. coli filamentation inducers, primary screen (AID 1179).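 Note: screen aims at cell division blockers that make cells filament.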 The settings on record: E. coli DRC39 delta-acrAB growth, higher = more signal, called active from +8 up or from −8 down.
Test [9] is described as follows: viability profiling in RPMI8226 myeloma cells – cell-based, resazurin fluorescence, basal, 24 h, PK04 Diversity Set, profiling panel (AID 1180).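 Note: RPMI8826 multiple myeloma cell line at 5000 cells per well; test concentration not given here.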 The settings on record: higher = more signal.
Test [10] concerns the target E3 ubiquitin-protein ligase XIAP (Homo sapiens) (UniProt P98170). The experiment in a line: small molecules binding XIAP protein – biophysical, small-molecule microarray, fluorescence 635 nm, primary screen (AID 1181).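 Note: score merges 667 nm emission and signal to noise over triplicate slides.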 The settings on record: higher = more signal.

Active and inactive are the calls of the source. Unless noted, the rule behind the calls is not given here.

Chain of E3 ubiquitin-protein ligase XIAP (Homo sapiens) (P98170 whole entry, looked up): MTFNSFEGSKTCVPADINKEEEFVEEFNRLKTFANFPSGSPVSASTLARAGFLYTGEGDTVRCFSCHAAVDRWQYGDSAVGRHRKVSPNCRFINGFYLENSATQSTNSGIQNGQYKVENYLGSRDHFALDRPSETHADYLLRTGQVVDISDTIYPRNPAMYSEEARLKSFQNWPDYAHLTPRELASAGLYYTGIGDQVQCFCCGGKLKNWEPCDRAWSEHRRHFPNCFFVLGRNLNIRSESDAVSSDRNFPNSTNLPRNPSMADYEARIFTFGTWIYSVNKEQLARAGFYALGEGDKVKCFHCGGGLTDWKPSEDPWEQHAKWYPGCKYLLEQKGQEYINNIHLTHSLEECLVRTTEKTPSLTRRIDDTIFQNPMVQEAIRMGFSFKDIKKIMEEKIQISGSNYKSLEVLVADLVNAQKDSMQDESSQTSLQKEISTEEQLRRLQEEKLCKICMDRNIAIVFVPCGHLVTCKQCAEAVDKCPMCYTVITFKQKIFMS
Chain of Dihydroorotate dehydrogenase (quinone), mitochondrial (Plasmodium falciparum (isolate 3D7)) (Q08210 whole entry, looked up): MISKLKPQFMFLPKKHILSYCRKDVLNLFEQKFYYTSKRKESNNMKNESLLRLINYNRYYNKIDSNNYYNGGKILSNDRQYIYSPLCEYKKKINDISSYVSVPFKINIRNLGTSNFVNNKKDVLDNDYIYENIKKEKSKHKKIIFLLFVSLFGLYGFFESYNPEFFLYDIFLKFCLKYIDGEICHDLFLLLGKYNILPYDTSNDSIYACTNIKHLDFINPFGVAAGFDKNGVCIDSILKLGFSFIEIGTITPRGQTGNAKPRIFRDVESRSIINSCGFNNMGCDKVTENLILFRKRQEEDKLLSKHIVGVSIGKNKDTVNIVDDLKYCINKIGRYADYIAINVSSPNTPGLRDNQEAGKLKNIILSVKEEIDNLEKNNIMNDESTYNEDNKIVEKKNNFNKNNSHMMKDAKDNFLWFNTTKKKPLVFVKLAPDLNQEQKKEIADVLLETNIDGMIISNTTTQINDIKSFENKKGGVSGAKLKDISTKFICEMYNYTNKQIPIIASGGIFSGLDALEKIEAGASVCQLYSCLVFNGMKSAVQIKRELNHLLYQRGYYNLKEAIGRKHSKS

Turning to `CCOC(=O)C[C@H]1[C@H](OC(=O)c2cc3ccccc3oc2=O)[C@@H](NC(=O)c2ccc(-c3ccccc3)cc2)c2cc(OCCCO)ccc2N1C(=O)Cc1ccc(OC)cc1`, the z-score in test [1] is 0.288; in test [2], 0.0392 (inactive); in [3], -0.346 (inactive); in test [5] it was 0.285 (inactive); in test [6], -0.0775 (inactive); in test [7], -0.225 (inactive). The z-score in test [8] is -0.618 (inactive); in test [9] it was -0.0232. For the same compound, the composite z-score in test [4] is -0.487 (inactive); in test [10] it was -0.338.
`CN1C(=O)C2C=CC(C(O)c3cccs3)N(N(c3ccccc3)c3ccccc3)C2C1=O` (stereo not given): the z-score is -0.428 in test [1]; 0.754 (inactive) in test [2]; -1.13 (inactive) in test [3]; 0.419 (inactive) in test [5]; 0.567 (inactive) in [6]; -0.483 (inactive) in [7]. The results for the z-score in test [8] and in test [9] were 0.0156 (inactive) and -0.985, respectively. In addition, the results for the composite z-score in test [4] and in test [10] were 0.656 (inactive) and 0.462, respectively.
`C=CCNC(=O)[C@@H]1[C@H]2C(=O)O[C@H](c3ccccc3)[C@H](c3ccccc3)N2[C@H](c2ccc(OCCO)cc2)[C@@]12C(=O)N(C(=O)OCCOC)c1ccccc12`: the z-score in [1] was 0.0303; in test [2], 1.98 (inactive); in [3], -0.522 (inactive); in test [5] it was 2.69 (inactive); in test [6], 3.16 (inactive); in test [7], 0.446 (inactive). Moreover, the figures for the z-score in test [8] and in test [9] were 0.282 (inactive) and -0.289, respectively. The composite z-score in test [4] was 0.659 (inactive); in test [10], 0.0623.
With `C=C(COC)C(=O)CC[C@@H](OC(=O)c1ccccc1-c1ccccc1C(=O)O)c1ccccc1OCCO`, the z-score in [1] was 0.078; in test [2], -1.22 (inactive); in test [3] it was -1.95 (inactive); in [5], 2.1 (inactive); in [6] it was -0.341 (inactive); in test [7] it was 0.0796 (inactive). Besides, the z-score is -0.129 (inactive) in [8] and -1.81 in [9]. Moreover, the figures for the composite z-score in test [4] and in [10] were -1.57 (inactive) and 0.261, respectively.
Regarding `O=C1O[C@H](c2ccccc2)[C@H](c2ccccc2)N2[C@H]1[C@@H](C(=O)Nc1nc3ccccc3s1)[C@]1(C(=O)Nc3ccccc31)[C@H]2c1ccccc1OCCO`, the z-score is 0.551 in test [1]; 0.448 (inactive) in [2]; -1.93 (inactive) in test [3]; 2.76 (inactive) in test [5]; 2.72 (inactive) in test [6]; -0.0179 (inactive) in test [7]. For the same compound, the z-score in test [8] is -0.145 (inactive); in test [9], -3.31. Moreover, the composite z-score in [4] was 0.386 (inactive); in test [10], -0.128.
Take `C=C(COC)/C(=C/C[C@@H](OC(=O)c1ccncc1)c1ccccc1OCCO)c1cnc2ccccc2c1`: the z-score is -0.567 in test [1]; -0.0618 (inactive) in test [2]; 0.028 (inactive) in [3]; -0.66 (inactive) in test [5]; 0.0519 (inactive) in [6]; 0.825 (inactive) in test [7]. For the same compound, the z-score is 0.359 (inactive) in test [8] and 0.0353 in [9]. For the same compound, the composite z-score in test [4] was -3.66 (inactive); in test [10] it was 0.166.
Turning to `C=C(C(=O)CC[C@@H](OC(=O)c1cccnc1)c1cccc(OCCO)c1)C(C)C`, the z-score in test [1] is 0.38; in [2], -0.58 (inactive); in test [3], -0.667 (inactive); in test [5] it was 0.33 (inactive); in [6], -1.3 (inactive); in [7], 0.863 (inactive). Also, the z-score in test [8] is 0.816 (inactive); in test [9], -1.34. In addition, the composite z-score is -1.33 (inactive) in test [4] and 0.127 in test [10].
Regarding `O=C1NC(=O)C2C1C=CC(C(O)C(O)CO)N2Nc1ccccn1` (stereo not given), the z-score in test [1] was -0.908; in test [2], 0.802 (inactive); in test [3], -0.872 (inactive); in test [5] it was 1.11 (inactive); in [6] it was -0.645 (inactive); in test [7], -0.0259 (inactive). The z-score is 0.61 (inactive) in test [8] and -0.885 in test [9]. Besides, the composite z-score in test [4] was -0.683 (inactive); in [10], -0.195.
Take `CC[C@@H](O[Si](C#C[Si](C(C)C)(C(C)C)C(C)C)(C(C)C)C(C)C)c1cn([C@H](C)c2ccccc2)nn1`: the z-score in test [1] is -0.0011; in test [2], 1.66 (inactive); in test [3], 0.248 (inactive); in test [5], 0.596 (inactive); in test [6] it was 0.887 (inactive); in [7], -0.263 (inactive). Further, the z-score was 0.142 (inactive) in test [8] and 0.328 in [9]. Moreover, the composite z-score in test [4] is 0.308 (inactive); in test [10], -0.209.
Consider `O=C1c2ccccc2[C@](Cc2ccccc2I)(C(=O)NCCN2CCOCC2)[C@H](c2ccc(CO)cc2)N1Cc1ccccc1C(F)(F)F`, for which the z-score is -0.936 in test [1]; -1.14 (inactive) in test [2]; -0.269 (inactive) in test [3]; 0.0435 (inactive) in test [5]; -0.538 (inactive) in test [6]; 0.0398 (inactive) in test [7]. In addition, the z-score in [8] is -0.46 (inactive); in test [9], -0.606. The values for the composite z-score in [4] and in test [10] were -0.584 (inactive) and -0.0095, respectively.
As to `CN1C(=O)C2C(C1=O)C1C=C(CCCO)C2C(C2CC2)N1C` (stereo not given), the z-score in test [1] was -1.15; in [2], 0.275 (inactive); in test [3], -0.228 (inactive); in test [5], -0.214 (inactive); in test [6], -0.593 (inactive); in [7], 0.796 (inactive). Besides, the z-score in test [8] was 1.44 (inactive); in test [9] it was -0.965. In addition, the composite z-score is -2.87 (inactive) in test [4] and 0.333 in test [10].
As to `CC(C)C[C@@H]1NC(=O)[C@@H]2C[C@H](C(=O)NCCCCCNC(=O)CS)[C@H](c3ccc(O)cc3)N2C1=O`, the z-score in [1] is 0.432; in test [2], -1.44 (inactive); in [3] it was 0.974 (inactive); in test [5], 2.91 (inactive); in [6], -1.38 (inactive); in test [7], -0.692 (inactive). Further, the z-score is -0.539 (inactive) in [8] and 0.718 in [9]. For the same compound, the composite z-score in test [4] is -0.24 (inactive); in test [10], 0.302.
